The values below come from PubChem BioAssay (NCI).

The panel holds about 83,000 compounds, 20% with a hit somewhere; the sample as a whole holds those more often.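 Plates (96-well) were seeded with cells, treated with compound at one concentration, and incubated for 48 hours before percent growth was determined.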 A number with no mark means an inactive call. Activity calls are given as the source filed them. Rule for the calls: active = growth percent below 10; inactive = the rest.

Common to all, as to assay: NCI-60 one-dose screen, 48 h (100 = growth as untreated, 0 = no growth, -100 = all killed)
One assay concerns T-47D breast. The settings on record: 10 µM unless noted.
A further assay deals with BT-549 breast. The note with it: 10 µM unless noted.
The next assay concerns MDA-MB-435 melanoma. The settings on record: 10 µM unless noted.
Another assay relates to SW-620 colon. The note with it: 10 µM unless noted.
A further assay has as its system MCF7 breast. The settings on record: 10 µM unless noted.
In another assay the test system is HCT-116 colon. The note with it: 10 µM unless noted.
The next assay deals with HCC-2998 colon. The note with it: 10 µM.
The test system of the next assay is KM12 colon. The note with it: 10 µM unless noted.

Turning to `CCc1nc2cc(/C=C/C(=O)NO)ccc2c(=O)n1CCc1ccc(OC)cc1`, the growth with T-47D breast was -2.1% (active); in the assay on BT-549 breast it was 55.1%; in the assay on MDA-MB-435 melanoma, 7.73% (active); in the assay with SW-620 colon, 5.44% (active); in the assay with MCF7 breast, 10.5%; with HCT-116 colon it was 1.28% (active). For the same compound, the growth with HCC-2998 colon is 48%; with KM12 colon it was 23.7%.
Take `COc1cccc2cc(-c3nc(C4CCC(C(=O)O)CC4)n4ncnc(N)c34)[nH]c12` (configuration not stated): the growth is -30.2% (active) in the assay with T-47D breast; -11.5% (active) in the assay on BT-549 breast; -8.42% (active) with MDA-MB-435 melanoma; 14.4% in the assay on SW-620 colon; 6.71% (active) with MCF7 breast; 26.3% in the assay with HCT-116 colon. Moreover, the growth in the assay with HCC-2998 colon is 23.1%; with KM12 colon, 18.4%.
Regarding `O=C(NO)c1ccc(Cn2c(=O)n(-c3ccccc3F)c(=O)c3ccccc32)cc1`, the growth in the assay on T-47D breast was 8.62% (active); in the assay on BT-549 breast, 21.3%; in the assay with MDA-MB-435 melanoma, -78.7% (active); with SW-620 colon it was 0.226% (active); in the assay on MCF7 breast, 20.8%; in the assay with HCT-116 colon it was -3.7% (active). Moreover, the growth in the assay with HCC-2998 colon is -32.9% (active); in the assay on KM12 colon, -40.7% (active).
Turning to `Cc1cc(N(CCNc2ccnc3cc(Cl)ccc23)Cc2ccc3c(c2)OCO3)nc(N2CCCC2)n1`, the growth with T-47D breast is -36.4% (active); in the assay with BT-549 breast, -7.74% (active); in the assay with MDA-MB-435 melanoma it was -69.5% (active); in the assay on SW-620 colon, 8.91% (active); in the assay with MCF7 breast, 7.77% (active); with HCT-116 colon, -68.8% (active). For the same compound, the growth in the assay on HCC-2998 colon is -24.4% (active); in the assay with KM12 colon, 44.9%.
Turning to `COc1cnc2c(c1)C(=O)c1c-2n(CCCn2ccnc2)c(=O)c2cc(Cl)ccc12`, the growth in the assay with T-47D breast was -1.88% (active); in the assay with BT-549 breast it was 13.2%; with MDA-MB-435 melanoma, 11%; with SW-620 colon, 20.1%; with MCF7 breast it was 7.47% (active); in the assay with HCT-116 colon, -20.7% (active). The growth in the assay on HCC-2998 colon is 31.6%; with KM12 colon, 9.84% (active).
In the case of `Cc1ccc(NC(=O)NC(=O)CSc2nc3ccccc3nc2C)cc1`, the growth in the assay with T-47D breast is 40.9%; with BT-549 breast, 59.9%; in the assay on MDA-MB-435 melanoma it was 74.1%; in the assay with SW-620 colon, 78.3%; with MCF7 breast it was 52.4%; with HCT-116 colon, 17.1%. Moreover, the figures for the growth in the assay on HCC-2998 colon and in the assay on KM12 colon were 72.1% and 76.5%, respectively.
In the case of `Cc1cc(Nc2ncnc3ccc(NC4=NC(C)(C)CO4)cc23)ccc1Oc1ccn2ncnc2c1`, the growth was 32.3% in the assay on T-47D breast; 42.4% with BT-549 breast; 43.9% in the assay with MDA-MB-435 melanoma; 18.2% with SW-620 colon; 21.4% in the assay on MCF7 breast; 16.1% in the assay with HCT-116 colon. Also, the growth in the assay on HCC-2998 colon was 18.9%; with KM12 colon, 21.3%.
`O=C(NC[C@H](O)CO)c1ccncc1Nc1ccc(I)cc1F`: the growth with T-47D breast is 47.7%; in the assay on BT-549 breast it was 88%; in the assay with MDA-MB-435 melanoma, 35.2%; with SW-620 colon it was 17.4%; with MCF7 breast, 49.1%; in the assay on HCT-116 colon, 9.79% (active). Further, the growth was 2.1% (active) with HCC-2998 colon and 16.6% in the assay on KM12 colon.
`Cc1ccc(-c2cc3c(SCC(=O)Nc4cc(C(F)(F)F)ccc4Cl)nccn3n2)cc1`: the growth is 101% in the assay with T-47D breast; 81.2% in the assay on BT-549 breast; 38.7% with MDA-MB-435 melanoma; 18.2% in the assay on SW-620 colon; 14.7% in the assay with MCF7 breast; 14.7% in the assay with HCT-116 colon. Also, the growth in the assay on HCC-2998 colon is 19.5%.
For `COc1ccc(/C(C)=C(\c2ccc(Cl)cc2)c2ccc(OCCN3CCCCCC3)cc2)cc1`, the growth with T-47D breast was 39.6%; in the assay with BT-549 breast, 63.5%; in the assay on MDA-MB-435 melanoma it was 65.9%; in the assay with SW-620 colon it was 45%; in the assay on MCF7 breast it was 36.5%; in the assay with HCT-116 colon, 38.3%. For the same compound, the growth with HCC-2998 colon is 82.1%; in the assay on KM12 colon it was 31.2%.
As to `CCOc1cccc(/C=N/NC(=O)c2ccccc2Nc2ccnc(C(F)(F)F)c2)c1O`, the growth in the assay with T-47D breast is 16.5%; with BT-549 breast, 26.4%; with MDA-MB-435 melanoma, 29.8%; in the assay with SW-620 colon it was 32.3%; with MCF7 breast it was 2.99% (active); with HCT-116 colon, 14.7%. For the same compound, the results for the growth in the assay on HCC-2998 colon and with KM12 colon were 48.6% and 33.2%, respectively.
Consider `CCCCCCCC12Cc3ccccc3C1=Nc1c(c3ccccc3n1C)C2=O` (configuration not stated), for which the growth with T-47D breast is 72.4%; in the assay on BT-549 breast, 108%; in the assay with MDA-MB-435 melanoma, 105%; in the assay on SW-620 colon, 97%; in the assay on MCF7 breast it was 80.2%; with HCT-116 colon, 73.9%. The growth with HCC-2998 colon is 96.3%; in the assay on KM12 colon it was 94.2%.
`O=C(Nc1ccc(C(=O)Nc2ccc(C3=NCCCN3)cc2)cc1)Nc1ccc(C2=NCCCN2)cc1`: the growth was 45.2% in the assay on T-47D breast; 76.1% in the assay on BT-549 breast; 103% with MDA-MB-435 melanoma; 101% in the assay with SW-620 colon; 70.8% in the assay on MCF7 breast; 63.9% in the assay on HCT-116 colon. Besides, the growth with HCC-2998 colon was 101%; with KM12 colon it was 88.9%.
On to `CCS(=O)(=O)N1CCN(c2ccc(Nc3ncc(C(N)=O)c(NC4CC4)n3)cc2)CC1`, for which the growth is 99.1% in the assay with T-47D breast; 67% with BT-549 breast; 68.7% in the assay on MDA-MB-435 melanoma; 60.1% with SW-620 colon; 68.5% in the assay with MCF7 breast; 49.2% with HCT-116 colon. The results for the growth in the assay with HCC-2998 colon and with KM12 colon were 98.3% and 24.5%, respectively.
Take `COc1cc(N2CCC(N3CCN(C)CC3)CC2)ccc1Nc1ncnc(Nc2ccccc2S(=O)(=O)C(C)C)n1`: the growth with T-47D breast was 74.7%; in the assay with BT-549 breast it was 104%; in the assay on MDA-MB-435 melanoma, 108%; in the assay with SW-620 colon, 100%; in the assay on MCF7 breast it was 88.6%; with HCT-116 colon, 88.2%. The growth in the assay on HCC-2998 colon was 97.3%; with KM12 colon, 109%.
Consider `O=C(Cc1ccc(/C=C/C(=O)c2ncc[nH]2)cc1)Nc1ccc(Br)cc1`, for which the growth is 17.5% with T-47D breast; 20.5% in the assay with BT-549 breast; 43.5% with MDA-MB-435 melanoma; 2.37% (active) in the assay with SW-620 colon; 11.8% with MCF7 breast; -40.2% (active) with HCT-116 colon. Also, the growth in the assay with HCC-2998 colon was 78.6%; in the assay with KM12 colon, -43.3% (active).
